We go through three compounds from PubChem BioAssay AID504914 (The Scripps Research Institute Molecular Screening Center, 2011).

This is one part of the list. The source made the active and inactive calls. The rule behind the calls is not given here.

5-hydroxytryptamine receptor 5A (Homo sapiens), sequence (P47898 whole entry, looked up): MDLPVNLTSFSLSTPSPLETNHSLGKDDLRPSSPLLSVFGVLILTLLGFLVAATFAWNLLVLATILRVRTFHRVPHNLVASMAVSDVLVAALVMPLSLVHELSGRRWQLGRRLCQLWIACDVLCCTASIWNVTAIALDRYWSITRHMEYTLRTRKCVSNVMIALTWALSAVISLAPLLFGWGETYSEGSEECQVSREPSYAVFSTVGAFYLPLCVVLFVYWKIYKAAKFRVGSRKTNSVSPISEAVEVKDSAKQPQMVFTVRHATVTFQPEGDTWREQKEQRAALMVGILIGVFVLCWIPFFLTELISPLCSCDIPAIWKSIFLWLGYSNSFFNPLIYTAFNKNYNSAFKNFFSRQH

This test has as its target 5-hydroxytryptamine receptor 5A (Homo sapiens) (UniProt P47898). Briefly: HTR5A inverse agonists, counter-screen for OPRM1-OPRD1 inverse agonist project, cell-based, luminescence (AID 504914).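 Note: 0% = cells with DMSO and 100% = no-cell wells with DMSO.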 Particulars: HTR5A-expressing cells, inverse agonism, at 9.3 µM, active compounds read high. On the technique in general: Counterscreens check selectivity or assay interference.
For `CCOC(=O)c1c(N)n(CCN2CCOCC2)c2nc3ccccc3nc12`, the inhibition (in general, the change of the read-out against control, counted positive when it falls) is -10.8% (inactive). The same measure for `CCOC(=O)c1c(N)n(Cc2ccccc2)c2nc3ccccc3nc12`: 18% (inactive); for `CC1=CC(=Cc2sc3ccccc3[n+]2C)C=C(C)O1`: -18.3% (inactive).
